Sampled rows, rich in hits. Any-hit rate of the full collection: about 0.51%.
FMDV RLuc: Primary qHTS Assay for Foot and Mouth Disease Virus Antivirals against NCGC Sytravon and CBC Compound Libraries: Renilla Luciferase Signal; Potency, µM (doses to about 57.5 µM), hits mostly inhibitors; AID 1745857, 2022; FMDV replicon cells, Renilla luciferase signal; 120,000 compounds, 0.32% hits; note: nearly all actives have a fitted effect of over 55% in size
FMDV FLuc: Primary qHTS Assay for Foot and Mouth Disease Virus Antivirals against NCGC Sytravon and CBC Compound Libraries: Firefly Luciferase Signal; AID 1745856, 2022; 120,000 compounds, 0.23% hits; Potency, µM (highest dose often 57.5 µM), actives largely listed as inhibitors; FMDV antiviral cell assay, firefly luciferase signal; note: nearly all actives have a fitted effect of over 60% in size
A number is an active result; . = inactive; ? = inconclusive; [ ] = another dose, or the depositor's remark. Calls come from the whole dose curve.

SMILES	FMDV RLuc	FMDV FLuc
Cc1ccc(C)c(N2CCN(CCCNC(=O)c3ccc4nc(C(C)C)oc4c3)CC2)c1	.	?
CCCC(=O)OCC(=O)c1ccc(-c2ccccc2)cc1	.	.
CCn1c2c(c(=O)n3ncc(C(=O)Nc4ccc(F)c(Cl)c4)c13)CN(Cc1ccc(OC)cc1)CC2	.	.
N#CCOc1ccc(COc2cccc(C#N)c2)cc1	.	.
O=C(C1CCC(CNS(=O)(=O)c2ccc(Br)s2)CC1)N1CCN(c2ccccc2Cl)CC1 (stereo unspecified)	.	.
CCOCCCNc1ncnc2onc(C)c12	.	.
O=C(CCc1ncc(-c2ccccc2)o1)NCCc1ccccc1	.	.
CCOC(=O)CNS(=O)(=O)c1cc(-c2nn(C)c(=O)c3ccccc23)ccc1C	.	.
Cc1nc2cc(-c3cccc(F)c3)nn2c(C)c1CCC(=O)Nc1ccc(F)c(Cl)c1	.	2.2µM
Cc1cccc(Cn2c(=O)n(-c3ccccc3C)c(=O)c3c2c2cc(C)ccc2n3C)c1	.	.
Cc1nc2cc(F)ccc2cc1C(=O)NCc1ccc(C(=O)N2CCCC2)cc1	2.51µM	6.31µM
CCNc1cc(C)nc(Nc2ccc(NC(=O)c3ccccc3F)cc2)n1	28.2µM	?
CCC(C)(C)NC(=O)Cc1n[nH]c(=O)c2ccccc12	.	.
CCCNc1ncnc2onc(-c3ccc(C)cc3)c12	.	.
COc1ccc(CCNCc2ccc(Br)cc2)cc1	12.6µM	.
O=C1CC(c2ccc3c(c2)OCO3)c2c(n3c(nc4ccccc43)[nH]c2=O)N1 (stereo unspecified)	.	.
CCN(CC)C(C)CN1c2ccccc2Sc2ccccc21 (stereo unspecified)	.	.[11.5 µM]
CC(C)NC(=O)c1cccc2c1CCCN2Cc1nc(-c2cccc(Cl)c2)no1	25µM	?
CCOc1ccc(CCNc2ncnc3onc(C)c23)cc1OCC	2.5µM	3.2µM
COc1ccccc1CC(=O)N1CCN(c2nc(-c3ccc(Cl)cc3)no2)CC1	7.1µM	?
Cc1nc2cc(-c3ccccc3)nn2c(C)c1CCC(=O)Nc1ccc(F)cc1	.	3.2µM
CCOc1ccc(NC(=O)COc2ccc(OC)cc2)c2cccnc12	.	.
CCC1CN(C(=O)N2CCC(C(=O)N3CCN(c4cccc(C)c4C)CC3)CC2)c2ccccc2O1 (stereo unspecified)	28.2µM	?
O=C(NCc1cccnc1)c1cc(-c2ccncc2)nc2ccccc12	.	.
CCCS(=O)(=O)N1CCN(c2ccc(N3CCN(CC)CC3)nn2)CC1	.	.
SMILES	FMDV RLuc	FMDV FLuc
CCn1c2c(c(=O)n3ncc(C(=O)N4CCN(c5ccc(Cl)cc5)CC4)c13)CN(Cc1ccc(OC)cc1)CC2	22.4µM	?
COc1ccc(F)cc1C(=O)/C=C/c1cccc(C#N)c1	?	3.5µM
COc1ccc(-c2nc(CSCC(=O)NCc3cccnc3)c(C)o2)cc1	.	14µM
CCN1CCc2nc3sc(C(=O)Nc4cccc(Cl)c4C)c(N)c3cc2C1	7.08µM	12.6µM
Cc1cc2ccccc2n1-c1ccc(C(=O)N2CCC(C(=O)NCc3ccccc3Cl)CC2)s1	.	.
CCCC(=O)Nc1ccccc1OCc1cc(=O)n2cc(C)ccc2n1	.	.
CCn1c(SCC(=O)Nc2ccccc2C(=O)OC)nc2ccsc2c1=O	.	.
N#Cc1ccc(CN2CCN(C(=O)c3ccc(Cn4nnc5ccccc54)cc3)CC2)cc1	5µM	6.3µM
COc1ccc(N2CCN(C(=O)CCc3c(C)nc4cc(-c5cccc(F)c5)nn4c3C)CC2)cc1	.	25µM
COc1ccc(Nc2cc(C)nc(Nc3ccc(NC(=O)CCc4ccccc4)cc3)n2)cc1	?	12.6µM
COc1ccc(C(=O)Nc2ccc(S(=O)(=O)N(Cc3ccccc3)c3ccccc3)cc2)cc1	5µM	5µM
Cc1ccc2c(C=O)c(C)[nH]c2c1	.	.
Clc1ccc2c(c1)C(N1CCNCC1)=Nc1ccccc1O2	.	.[11.5 µM]
COc1ccc(-c2cc(C(F)(F)F)nc(S(=O)(=O)CCCC(=O)Nc3ccccc3C(F)(F)F)n2)cc1OC	.	.
Cc1cccc(Cn2c(NCCCO)nc3c2c(=O)n(C)c(=O)n3C)c1	.	.
Cc1cc(C)c(C)c(OCCCN)c1	.	.
COc1ccc(NC(=O)COc2ccc(Cl)cc2)c2cccnc12	11µM	?
Cn1c(=O)c2c(nc(NCCO)n2Cc2cccc(C(F)(F)F)c2)n(C)c1=O	10µM	?
CN(C)S(=O)(=O)c1ccc(C(=O)OCc2csc(-c3ccccc3)n2)cc1	.	.
O=C(COc1ccccc1)Nc1ccc(S(=O)(=O)N(Cc2ccccc2)c2ccccc2)cc1	.	.
Cc1cc(O)c2c(C)c(CC(=O)NCCCn3ccnc3)c(=O)oc2c1	.	.
CCCNC(=O)C(C)Sc1nc(CCC)cc(=O)[nH]1 (stereo unspecified)	.	.
COc1ccccc1OC(C)C(=O)Nc1ccc(OC)c2ncccc12 (stereo unspecified)	.	.

From PubChem BioAssay
